# Sm TGR block – S. mansoni TGR enzyme inhibition. Q962Y6. purified TGR, DTNB reduction, TNB absorbance 405 nm. Potency, µM (highest dose often 114 µM), for inactives: top-dose activity change, negative = inhibition, most hits filed as inhibitors. 3% of 360,000 active. AID 485364; further: potency means the concentration at half of the fitted maximal effect; on the % scale 0 is the no-effect control and ±100 the full control effect; nearly all actives have a fitted effect of over 60% in size
#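 Kinetic colorimetric format: TGR-catalysed, NADPH-driven DTNB reduction monitored via TNB absorbance. Enzyme dispensed at 20 nM; compound exposure 15 min at room temperature before reaction start.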
# Pf growth 48h – inhibits P. falciparum growth in the first generation, 48 h. AID 504832. P. falciparum luciferase growth in erythrocytes, 48 h. Potency, µM (doses to about 28.7 µM), for inactives: at the highest dose activity change, negative = inhibition, actives largely listed as inhibitors. 5.9% of 310,000 active; further: potency means the concentration at half of the fitted maximal effect; on the % scale 0 is the no-effect control and ±100 the full control effect
#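 A one-generation exposure of luciferase-tagged malaria parasites in RPMI 1640/Albumax erythrocyte culture, 37 C and 5% CO2. Inhibition is inferred from decreased luminescence after adding detection reagent.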
# NS1 function inh – influenza NS1 inhibition | 0.4% of 270,000 active | Potency, µM (top dose mostly 46.1 µM), inactives show at the top dose activity, positive = more growth | AID 2326; calls by dose curve; further: potency means the concentration at half of the fitted maximal effect; actives are rising curves; nearly all actives have a fitted effect of over 50% in size
#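 S. cerevisiae expressing influenza A NS1, grown in glucose, washed, then diluted 1:100 into pH 6.0 -URA galactose medium with 23 nl compound. Growth recovery read as OD600; NS1-free strain serves as control.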
# Shiga toxin inh – Shiga toxin inhibition; AID 2315; Vero cells, Shiga toxin protein synthesis inhibition reporter; inhibition, % at 38.7 µM; 9.2% of 290,000 active; in the data active means inhibition mostly above about 28%, no sharp cut-off; inactive means mostly below about 43%; further: 0% is about no effect
# CHX counter – counter-screen hit for Shiga toxin inhibitors, cycloheximide; cell reporter, cycloheximide protein synthesis inhibition counterscreen; max response, %; 12% of 300,000 active; AID 2314; in the data active means max response mostly above about 13%, no sharp cut-off; inactive means mostly below about 14%; further: read at 38.3 µM for the half of the compounds with a filed dose; 0% is about no effect
# Pf growth 96h – inhibits malaria parasite growth, 96 h. P. falciparum luciferase reporter growth, 96 h. Potency, µM (top dose mostly 28.7 µM), without a hit: at the highest dose activity change, negative = inhibition, actives largely listed as inhibitors. 6.9% of 320,000 active. AID 504834; further: potency means the concentration at half of the fitted maximal effect; on the % scale 0 is the no-effect control and ±100 the full control effect
#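 Cell-based qHTS: luciferase-tagged P. falciparum in erythrocytes (2% hematocrit, 0.05% parasitemia final) incubated with compounds for 96 hours, 37 C, 5% CO2; luciferase detection reagent then added and luminescence measured.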
# NS1 inh valid – influenza NS1 function inhibition validation; activity change, negative = inhibition, % at 32.9 µM; 1,400 tested, under 10 active; shares compounds with NS1 function inh; influenza NS1 function cell assay, 15-point titration; calls by dose curve; further: 0% is about no effect
# The depositor's hits bear a star; ? = inconclusive; . = no result given; ! = a repeat was not active; [ ] = dose if it differs, or a comment. Rows were chosen to be rich in hits. Some 21% of all compounds tested hit in one or more screens of this group. Unless noted, the call rests on the fitted dose curve; in most records, active means well fitted curve in the direction sought with a large enough effect; inconclusive means small, poorly fitted or top-dose-only effect, or another doubt; inactive means no such curve, though single readings can be large; an effect the other way counts as inactive or inconclusive.
SMILES,Sm TGR block,Pf growth 48h,NS1 function inh,Shiga toxin inh,CHX counter,Pf growth 96h,NS1 inh valid
CCOC(=O)CSc1nc2ccc(N3CCOCC3)cc2c(=O)n1Cc1ccccc1,6.5%,.,1µM*,51.3,18.2*,?,5.3
Cc1cc(N2CCCC2)nc(-c2ccccc2O)n1,5.5%,27.0%,0.708µM*,5.4,7.6,-2.7%,-23.2
CC(NC(=O)c1ccc(F)cc1)c1nc2ccccc2[nH]1 (centres undefined),-2.1%,.,.,.,.,.,.
CN(C(=O)CSc1nc2ccccc2n1CC(=O)NCc1ccc(F)cc1)c1ccc(F)cc1,13.3%,.,.,.,.,.,.
COC(=O)CCn1cnc2onc(-c3cc(F)cc(F)c3)c2c1=O,-10.8%,.,.,.,.,.,.
O=S(=O)(c1ccc2ccccc2c1)N1CCN(CCO)CC1,1.2%,-9.1%,-1.8%,18.9,-7.1,8.0%,.
Cc1ccc(-n2nc3c(c2NC(=O)/C=C\c2ccc4c(c2)OCO4)CSC3)cc1,-6.1%,-21.6%,15.8µM*,-14.2,-3.6,13.1µM*,-16.4
O=Cc1ccc2c(c1)CCN2Cc1ccccc1,0.0%,45.9%,-38.9%,15.8,33.3,155.1%,.
Cc1ccc(NC(=O)CSCC(=O)Nc2ccc(S(=O)(=O)N3CCCC3)cc2)cc1,0.6%,?,.,.,.,-1.8%,.
c1ccc(Nc2cc(Nc3ccccc3)[nH]n2)cc1,-3.6%,-15.9%,4.47µM*,-12.4,-1.8,104.2%,-5.3
CCCCNC(=O)CS(=O)Cc1nc(-c2cccs2)oc1C (centres undefined),6.31µM*,.,11.2µM*,-22.0,-6.5,8.28µM*,5.1
CCOC(=O)N1CCN(c2c(NCCCN(CC)Cc3ccccc3)c(=O)c2=O)CC1,-0.1%,?,1µM*,-15.2,3.5,?,-12.3
CC(C)Cn1c(=O)c2ccccc2n2c(CCC(=O)NCc3ccccc3Cl)nnc12,-3.9%,.,.,.,.,.,.
COc1ccccc1NC(=O)c1ccc2nc(C)c(C)nc2c1,0.0%,16.5%,-13.2%,-29.4,8.7,0.0%,.
COc1ccc(C)cc1NCc1nnc2n1CCCCC2,4.8%,.,.,.,.,.,.
Cc1cccc(NC(=O)[C@@H](CC(C)C)NC(=O)[C@@H]2Cc3ccccc3CN2)c1,-13.2%,?,-0.2%,18.3,14.8,-17.9%,.
O=[N+]([O-])c1cc(S(=O)(=O)Nc2ccccc2)ccc1N1CCN(c2ccc(O)cc2)CC1,-21.1%,-13.4%,14.1µM*,7.9,-3.3,?,5.6
Cc1ccc(-n2ncc3c(N4CCCCC4)ncnc32)cc1Cl,-2.5%,.,.,.,.,.,.
Cc1cccc(OCC(=O)Nc2ccc(C(=O)OCc3cc(=O)n4nc(C5CC5)sc4n3)cc2)c1,4.4%,.,.,.,.,.,.
COc1cccc(N2CC(NC(=O)c3ccc(S(=O)(=O)N4CCCCC4)cc3)CC2=O)c1 (centres undefined),14.8%,.,.,.,.,.,.
COc1ccccc1/C=C(\NC(=O)c1ccc(OC)c(OC)c1)C(=O)Nc1ccc([N+](=O)[O-])cc1,0.2%,-3.5%,12.6µM*,-6.2,-2.5,?,12.8
COCCNC(=O)CCc1ccc(S(=O)(=O)Nc2ccc(C)cc2)cc1,-18.2%,-7.8%,15.8µM*,-23.5,-4.8,.,-20.7
CSCC[C@H](NC(=O)OC(C)(C)C)C(=O)N1CCC(C(=O)NCC(=O)Nc2ccc(C)cc2)CC1,-6.9%,?,-2.7%,-5.4,-1.4,-6.7%,.
O=C(c1cccc(F)c1)N1CCc2ccccc2C1,0.6%,14.5%,?,55.5*,40.1*,43.6%,-25.8
CCOc1ccc(/C=N/NC(=O)Cc2csc(Nc3cccc(C(F)(F)F)c3)n2)cc1,22.9%,9.28µM*,10µM*,-4.8,6.6,.,-26.4
SMILES,Sm TGR block,Pf growth 48h,NS1 function inh,Shiga toxin inh,CHX counter,Pf growth 96h,NS1 inh valid
N#Cc1c(NC(=O)c2ccc(-c3ccccc3[N+](=O)[O-])o2)sc2c1CCCC2,-22.8%,42.7%,?,-0.9,0.9,0.0%,-16.6
COc1ccc(-n2cc(C(=O)Nc3cc([N+](=O)[O-])ccc3OC)c3ccccc3c2=O)cc1,-3.8%,-27.6%,22.4µM*,-6.5,-2.4,?,8.6
CCC(=O)N1CCC2(CC1)Oc1ccc(F)cc1C(=O)C21CC(c2ccc(Cl)cc2)=NO1 (centres undefined),-18.1%,?,?,-5.4,-4.2,?,.
CC(C)c1ccc(Cc2cnc(NC(=O)c3ccc4c(c3)CC(c3ccccc3)OC4=O)s2)cc1 (centres undefined),0.1%,.,.,.,.,.,.
Cc1ccc2nc(-c3ccc(NS(=O)(=O)c4c(C)n(C)c(=O)n(C)c4=O)cc3)sc2c1,8.6%,273.5%,7.94µM*,121.3*,67.5*,230.6%,4.2
Cc1ccc2c(c1)Cc1c(nc(-c3ccc(F)cc3)nc1SCC(=O)N1CCCCC1)O2,-12.1%,.,.,.,.,.,.
C=CCn1cc(C(=O)OCC)c(=O)c2ccc(F)cc21,4.1%,-24.7%,0.9%,21.7,-4.5,56.0%[1.15 µM],.
O=C(CCNc1ccc(Cl)c(C(F)(F)F)c1)c1ccco1,?,14.4%,-43.9%,17.2,11.0,-11.2%,.
COc1ccc(NC(=O)Nc2cccs2)cc1OC,?,.,?,36.8,13.2,34.8%,18.3
CC(C)(C)OC(=O)[C@H](Cc1ccccc1)NC(=O)c1nc[nH]c1C(=O)NCC(=O)OCc1ccccc1,-5.1%,77.2%,11.2µM*,7.6,-2.1,114.5%,-22.8
Cc1ccc(S(=O)(=O)c2c(C(=O)c3ccccc3)cnc3cc4c(cc23)OCCO4)cc1,-14.5%,?,15.8µM*,18.8,13.7,?,8.2
Cc1ccc2nc(NNC(=O)c3ccc(S(=O)(=O)N4CCc5ccccc5C4)cc3)sc2c1,-8.6%,1.85µM*,10µM*,18.6,8.1,2.94µM*,?
CCc1noc2nc(C)n(CC(=O)O)c(=O)c12,-3.2%,.,.,.,.,.,.
O=C1/C(=C/c2cccnc2)Oc2cc(OS(=O)(=O)c3ccc(Cl)cc3)ccc21,4.3%,.,3.55µM*,9.8,13.6,-28.1%,30.9
O=C(O)C1CCN(C(=O)Cc2ccccc2)CC1,7.3%[57.1 µM],45.4%,7.1%,-25.4,-2.8,?,.
Cn1c(=O)cc(OCCCC(=O)NCCCN2CCN(Cc3ccccc3)CC2)c2ccccc21,2.3%,?,3.55µM*,12.8,1.9,125.8%,-15.6
Cc1ccc(C)c(N2CCN(C(=O)c3ccc4c(Cl)c5c(nc4c3)CCCC5)CC2)c1,0.0%,.,.,.,.,.,.
CCC(C)NC(=O)CSc1nc2ccccc2c(=O)n1CCCC(=O)NCC1CCCO1 (centres undefined),-26.9%,-14.8%,4.2%,-3.8,-3.7,53.5%,.
